TRPM1 prom inh: reduces MITF-dependent TRPM1 promoter luciferase signal. SK-MEL-5 TRPM1 promoter luciferase, 24 h. inhibition, % at 12.5 µM. 330,000 tested, 0.83% active. AID 488899;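 active = mean inhibition across replicates of 60% or more, whatever share of single replicates reaches that level; inconclusive = some that reach 60%, reason not given; inactive = mean inhibition across replicates below 60%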
HIF-2a block: blocks HIF-2a reporter activity; inhibition, % at 18.8 µM; AID 624352; 360,000 tested, 0.72% active; 786-0 RCC cells HIF-2a reporter, luciferase luminescence, overnight;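 active = inhibition of the luminescence signal of 40% or more relative to plate controls, in a single-dose primary screen at 18.75 µM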
Peg3 prom inh: reduces Peg3 promoter-driven luciferase expression in HeLa | 360,000 tested, 1.7% active | inhibition, % at 20 µM | AID 588405 | HeLa PEG-Prom luciferase reporter, luminescence, overnight;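 active = inhibition of at least 50% at 20 µM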
CF NFkB inh: cystic fibrosis NF-kB activation inhibition; KKLEB NF-kB-GFP reporter, PAF-induced, GFP fluorescence overnight; inhibition, % at 5 µM; 360,000 tested, 0.86% active; AID 588850;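 active = at least 50% inhibition at 5 µM, scaled per plate between neutral and stimulator controls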;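 also: PAF is a Pseudomonas aeruginosa culture filtrate used as stimulus; plate controls were PAF-stimulated DMSO wells for no effect and unstimulated DMSO wells for full effect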
KKLEB tox: CF airway cell cytotoxicity counter-screen | KKLEB CF airway cells viability, ATPlite luminescence, overnight; hits give low values; cells stimulated with P. aeruginosa culture filtrate | activity change (cytotoxicity), % at 5 µM | 360,000 tested, 0.36% active;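 active = corrected activity change at or below -50% at 5 µM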
Shn3 inh set2: inhibitors of Schnurri-3 3'UTR reporter in osteoblasts. Clone20 osteoblast Shn3 3'UTR firefly luciferase, 24 h. inhibition, % at 12.5 µM. 360,000 tested, 0.52% active. AID 588674;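 active = mean inhibition of at least 75% with every replicate also reaching 75%; inconclusive = mean inhibition at least 75% but some replicate below; inactive = mean inhibition below 75%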;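 also: 0% = median of neutral control wells and 100% = pilot-screen positive control compound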
Active calls of the source: *; ? = inconclusive; · = no result given. In the library only some 2.7% were active in any assay of this set; here they are far more common.

SMILES | TRPM1 prom inh | HIF-2a block | Peg3 prom inh | CF NFkB inh | KKLEB tox | Shn3 inh set2
N#CC(C#N)=C1C=CC=CN1/C(=C\c1ccccc1)C(=O)c1cccs1 | 47 | -38 | 12 | 13 | -26 | -53
COc1ccc2cc(C)c3nnc(SCC(=O)Nc4nc(-c5ccc(F)cc5)cs4)n3c2c1 | 38 | -7 | 66* | 22 | -42 | 33
O=C(CCCSCCCC(=O)NN=Cc1ccccc1)NN=Cc1ccccc1 | -4 | -13 | -18 | 28 | -17 | 13
CC1CC2C3CCC4=CC(=O)CCC4(C)C3CCC2(C)C1(O)C(=O)CO (configuration not stated) | 11 | 5 | -20 | 53* | 3 | 6
Cc1ccc(-c2csc3nc(SCC(N)=O)n(Cc4ccccc4)c(=O)c23)cc1 | -1 | 7 | 53* | -8 | -6 | -3
COc1ccc(/C=C/C(=O)c2ccc3c(c2)OCO3)cc1OC | · | -35 | -24 | -19 | -9 | 2
Cc1ccnc(NC(=O)c2cccc(S(=O)(=O)NCc3ccccc3)c2)c1 | -15 | -30 | -1 | -2 | 8 | -14
CCOC(=O)/C(=C/c1ccc(OC(=O)c2ccncc2)cc1)C(C)=O | 8 | 10 | 6 | 8 | -4 | 16
COc1cc(C(=S)N2CCCCC2)ccc1OCC(=O)Nc1ccc(F)cc1 | 4 | -20 | -21 | 19 | 6 | -73
CCn1c2ccccc2c2nc3cc(C(=O)O)ccc3nc21 | -3 | -69 | -56 | 24 | -63* | -43
Cc1ccc(-c2nc(N/N=C/c3ccncc3)c3ccccc3n2)cc1 | -6 | -174 | -23 | -28 | -95* | 41
COc1ccc(N=C2NC(=O)/C(=C/c3ccc(O)c(OC)c3)S2)cc1 | -9 | 12 | 37 | 57* | -7 | 11
Cc1ccccc1CC1CCN(CCCNC(=O)Nc2ccccc2)CC1 | -36 | 15 | 10 | -13 | -9 | -46
O=S(=O)(Nc1ccc(Br)cc1)c1cccc2nonc12 | -2 | 19 | 19 | -5 | -17 | 9
CC(=O)C[C@H](O)CC(=O)[C@H]1OC(=O)CCCCCCCCc2ccccc21 | -21 | 15 | -10 | 4 | -1 | -11
CC(C)C[C@@H](CO)N(Cc1ccccc1)S(=O)(=O)N(Cc1ccccc1)[C@@H](CO)CC(C)C | 13 | 13 | 85* | 27 | -2 | 90*
COc1ccc(CC(N)c2csc(NC(=O)c3cc(C(C)(C)C)oc3C)n2)cc1 (configuration not stated) | · | -62 | 99* | 12 | -18 | 3
Cc1ccc(/C=C2/SC(=S)N(CCCC(=O)Nc3cc([N+](=O)[O-])ccc3O)C2=O)cc1 | 14 | 65* | 10 | 8 | -12 | 14
CCCCOC(=O)c1ccc(NC(=O)C(=O)CC(=O)c2ccc(OC)cc2)cc1 | 15 | -22 | 23 | -4 | -4 | 11
CCN1c2ccccc2NC2N=C(OC)C(c3ccccc3)C21 (configuration not stated) | 87* | -16 | 7 | 5 | -5 | 47
Cc1nnnn1/C(=C\c1ccccc1)C(=O)OCC(=O)NC1CCCCC1 | 28 | 13 | 76* | 5 | -19 | -22
COc1ccc(NC(=O)CSc2nc(C)c3c(c2C#N)CCCC3)cc1 | -4 | 0 | -22 | 5 | 8 | 12
CCn1c(C(=O)O)c(CC(=O)N(C)c2ccc(OC)cc2OC)c2ccccc21 | 0 | 11 | 6 | 6 | 3 | 0
CCN(C(=O)CN1C(=O)NC(c2ccccc2)(c2ccc(C)c(C)c2)C1=O)C1CCCCC1 (configuration not stated) | 17 | 15 | 24 | 15 | 8 | -5
Nc1cc2nc3ccccc3oc-2cc1=O | 88* | -20 | -37 | 53* | 0 | 28
SMILES | TRPM1 prom inh | HIF-2a block | Peg3 prom inh | CF NFkB inh | KKLEB tox | Shn3 inh set2
O=C1c2ccccc2C(=O)c2[nH]c(=O)[nH]c21 | 101* | 7 | 82* | 96* | -42 | 71
C/C(=N\NC(=O)c1nnn(-c2nonc2N)c1CSc1ccccc1)c1ccc2c(c1)OCO2 | 7 | 7 | 35 | 5 | 2 | 1
COc1ccc(C(=O)N2CCCCC2c2cc(C(=O)Nc3cccc(C#N)c3)no2)cc1 (configuration not stated) | · | 8 | 13 | 4 | 2 | 0
COc1ccc2cc3cc(C(=O)Nc4ccccc4N4CCN(C)CC4)oc3nc2c1 | 66* | 55* | 115* | 12 | -22 | 14
c1ccc(-c2cnnc(-c3ccccn3)n2)cc1 | -83 | -198 | -243 | -34 | -2 | -50
Cn1c(N)c(C(=O)COC(=O)c2ccc(OC(F)F)cc2)c(=O)n(C)c1=O | -7 | 4 | -2 | -3 | 14 | 2
O=C(OCc1ccc(Br)cc1)c1cc([N+](=O)[O-])ccc1N1CCOCC1 | · | 12 | 0 | -3 | -4 | -30
COc1cc(-c2nc(-c3ccc(NC(=O)c4ccc(Br)o4)cc3)no2)cc(OC)c1OC | -11 | -162 | 11 | -15 | 7 | 67
NC(Cc1ccc(F)cc1)c1csc(NC(=O)NC(c2ccccc2)c2ccccc2)n1 (configuration not stated) | · | -17 | 96* | 31 | -31 | 39
CCC(CC)CC1CN2CCc3cc(OC)c(OC)cc3C2CC1(O)CC (configuration not stated) | · | 5 | -7 | 12 | 5 | 85*
CC(C)CC1C(=O)N(Cc2cn(CCC3OCCCO3)nn2)CCS(=O)(=O)N1Cc1ccc(-c2cccc(N(C)C)c2)cc1 (configuration not stated) | · | 1 | -2 | 7 | -1 | 1
CCCCCCCn1c2c(c(=N)c3c1CCC3)CCCC2 | 68* | 16 | 31 | 47 | -23 | 44
Cc1ccc(C)c(NC(=S)NC(NC(=O)Cc2cccc3ccccc23)C(Cl)(Cl)Cl)c1 (configuration not stated) | 77* | 17 | 94* | 71* | -70* | 55
Cc1ccccc1OCc1nc2ccccc2c(=O)n1/N=C/c1cn[nH]c1-c1ccc(Br)cc1 | -17 | -5 | 61* | 31 | -12 | -35
COC(=O)c1cc(C(=O)OC)n(Cc2ccc(F)cc2)c1C | -13 | 3 | 21 | 0 | 9 | 0
CCN(Cc1ccccc1)S(=O)(=O)c1ccc(C(=O)N(CCCN(C)C)c2nc3ccc(F)cc3s2)cc1 | 91* | -1 | 2 | 13 | 1 | 20
Cc1ccc(C)c(N2N=C(C(=O)Nc3ccccc3N3CCOCC3)CCC2=O)c1 | 13 | 9 | 67* | 8 | -8 | 10
COc1ccc(C(CCNCc2ccc(OC(C)C)cc2)c2ccccc2OC)cc1 (configuration not stated) | 87* | 11 | 102* | 7 | -26 | 89*
COc1ccc(C(=O)C(CCCCC(CN(C)C)C(=O)c2ccc(OC)cc2)CN(C)C)cc1 (configuration not stated) | 51 | 15 | 46 | 4 | 1 | -28
